Test results from PubChem BioAssay AID1508600 (Functional Genomics Laboratory (NCATS/FGL), 2020).
The whole screen tested about 53,000 sequences, of which about 3,700 (7%) were called active. This is one part of a sample in which actives are shown more often than they occur. A number with no mark means an inactive call.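 The calls were made as follows: active = gene knockdowns whose robust z-score for IL-1 alpha signal is at least 2 or at most -2, so actives lie on both sides; inactive = the rest.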

Test: Components of the Cytosolic LPS Sensing Pathway: Gene Identification via Genome-wide siRNA Screen;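 also: robust z of the log signal after scaling to non-targeting control siRNA wells of the plate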
Details: RAW264.7 macrophages, IL-1a HTRF, actives lie on both sides, screened at 100 nM (by protocol), cells primed 5 h with Pam3CSK4 first
How it was run: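 Cells (RAW264.7, 1×10^4 per well) were transfected with siRNA at 100 nM and cultured 48h at 37 degrees C. Pam3CSK4 was added for 5 hours; LipidA transfection followed for 24 hour. IL-1a was then measured by HTRF.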

| Sequence | z-score |
| --- | --- |
| GCACAACUCAGAAGUAAUUTT against Ghr | 0.271 |
| CGGAUUAGUAUAAAUGUAGTT against Prss16 | -0.109 |
| CCAAAUAACCUGCUACGAGTT against Ffar2 | 0.905 |
| GCACUGGAAAUUGUAUAAATT against Hyal6 | 2.19 (active) |
| CCUUAUCUCUACCAUCGGUTT against Hyal2 | 0.0745 |
| GGACCAAAAGGAAAAUCCATT against Kcnj6 | -1.05 |
| GGCUACAAGUGGGAAUUCATT against Cmtm2b | 1.61 |
| CCGCUAGACAAAUUUUGCCTT against Slc6a2 | 1.45 |
| GCGCAUCGAAAAAUGGAUUTT against Rgl3 | 0.236 |
| GCUUAUUCCCAGGAGACCATT against Dmrtc2 | -0.764 |
| GGAAGUCAAGCAAAAGUUUTT against Hsd17b7 | -0.516 |
| CCAUUACAUCCAUUUGAUUTT against Cfap206 | 0.328 |
| GCCUAAACCUGAGUUAUAATT against Lrig1 | 2.34 (active) |
| GGAAUCUUUAUCCACAUUCTT against Chst15 | 0.943 |
| GGUUCUACCUCAAGAUGUUTT against Srd5a2 | 0.0188 |
| CCAGGUUCUCCGAAUCUCUTT against Cpa1 | -0.854 |
| GGUCUAUGCGAUGCUAUACTT against Sarm1 | -0.508 |
| GGUCAUCCCAUCUUACAAATT against 4933431E20Rik | 0.649 |
| CCGUGGAAACAGUCCUGAATT against Nudcd1 | 0.646 |
| GGUACUUCCUACCUAACAGTT against Nipa1 | -0.235 |
| GGAGCUGGAGUACGACUACTT against Tmem30b | -0.891 |
| GCAUUAAGCAAUGGCAUCATT against Cbfa2t2 | 0.21 |
| CCAAAGCUAGGUCAUUUUATT against Slc31a2 | 0.72 |

| Sequence | z-score |
| --- | --- |
| CGACUUGAACUCUAUGGCGTT against Ascl1 | -0.12 |
| CCUCUGUUUGUGCGCCAUATT against Uqcrfs1 | 0.402 |
| GGACAAAUUCUACAUCAGCTT against Adam8 | 0.0533 |
| CCAUUGUAGUCAGUCAAAUTT against Pip | -0.498 |
| CGACCUGAAAGAUUCGGAATT against Ppara | -1.04 |
| GGGAUUCUUUUUGUGGAAATT against Trim62 | 0.636 |
| GGAUUCCAUCUUUGUAUGATT against Cbr4 | 0.689 |
| CCAGUGAUAACUCUCUUGUTT against A830039N20Rik | 1.23 |
| GCCCAUUAAUGCGUAUUUUTT against Mettl2 | 1.22 |
| GGGUAUGAGCAUAAAAUAATT against Il16 | -1.2 |
| GGAAGUAAAGAGGAUCUCATT against Vat1l | -0.678 |
| GGGACAUUAUGCUUAUGACTT against Srsf7 | -0.513 |
| GGCCUAUUUGUUUUUGAAATT against Mthfd2 | 1.45 |
| GGAGAAAGAUGUUUACCGATT against Hyal2 | -0.533 |
| GGCUUGAUCUUCGUAGUGGTT against Arf1 | 0.132 |
| CCAGCUAAACUCUGUAAAATT against Zfp639 | -0.113 |
| GGUUUGUCAAUGAUACUAATT against Adam17 | 2.49 (active) |
| GCUAAAUUCAGCUGAGGCUTT against Kdm4d | -0.217 |
| GGAGUUUUCAUGCCUACAATT against Odam | 2.58 (active) |
| CCCAUCCAUACAAAAAUGATT against Polm | -1.73 |
| CCUAACCAUCGACUUCUUCTT against Wfs1 | -0.189 |
| GCAGUGAUCCAUGAGCCUATT against Eif5a | 4.64 (active) |
| UCUACAGGACUAUUAGAUUTT against Wnt6 | 0.563 |

| Sequence | z-score |
| --- | --- |
| GGGCAGGUUGUCUUUCUACTT against Plpp1 | 0.997 |
| CCUCCUACUGUUUAAUGUUTT against Exd2 | 2.47 (active) |
| GCAGCUUAGUGAUUUGAAATT against Tex21 | -1.24 |
| CCUCGAGAGACUUUCAUGGTT against F2 | -0.475 |
| GCACUCAUUGCCAGGGUCATT against Pycard | -2.54 (active) |
| GGCAAAUAAAUUCAGCAAGTT against Pum3 | -0.0642 |
| GGAAAAUGAGAUCAUGCCCTT against Sdf4 | -0.488 |
| GGCAUAUACACAAUUGAUATT against Arsk | -1.27 |
| CCUCUCUACAUCCACUACUTT against Pogz | 3 (active) |
| GGUCUCUGGUAAGAAGAGCTT against Zfp276 | 2.95 (active) |
| GCAAAGUUGGUGACGUGAUTT against Pole2 | -2.15 (active) |
| GCCGAUCCAUUUUUGGCUCTT against Mlxip | 0.86 |
| GGCAGACAGUCUAACAGAUTT against Krt6a | 0.283 |
| GGAAGUAGAGCUUCAAAUGTT against Cdkl2 | 2.8 (active) |
| GGUGUUGGAGACCAUGGAUTT against Clcn6 | 0.829 |
| CGGAGUCUUCUUCUCACCUTT against A630001O12Rik | -2.82 (active) |
| ACUAGACUGAACUACCUGATT against Aim2 | 0.137 |
| GCCCUUUUACGGCAACAGATT against C2cd5 | -1.48 |
| GGCAGAACCCACUGAGAAATT against Pakap | -0.349 |
| GCCUUUGAUAGUGGUGAAUTT against F11r | -3 (active) |
| GCGUGUAUACCAGCCUUACTT against Egfl7 | 0.0437 |
| GGUAGAGAAGAACGGUACCTT against Mb21d2 | 1.08 |
| CCCGUCACCACUUAACAUGTT against Rasal2 | 0.699 |
